# Screens deposited in PubChem by Broad Institute.
# C diff growth – blocks growth of Clostridium difficile; 86,000 tested, 0.25% active; Clostridium difficile clinical isolate growth, OD600, 24 h; hits give low values; growth activity, negative = inhibition, % at 16 µg/mL (by protocol);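 active = mean growth activity at or below -80% and every replicate also at or below -80%; inconclusive = mean at or below -80% but some replicate above -80%; inactive = mean growth activity above -80%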;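 also: 0% = DMSO wells and -100% = levofloxacin 16 µg/mL wells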
# Pf Dd2 growth – inhibitors of Plasmodium falciparum Dd2 growth; AID 1159554; 94,000 tested, 2.3% active; activity change, % at 10 µM; P. falciparum Dd2 growth, SYBR Green, 72 h; hits give low values; in the data active = activity change below about -80%; inconclusive = no clear call, values can overlap the other calls
# T cruzi growth-1 – T. cruzi proliferation inhibition | T. cruzi beta-gal in NIH3T3, GalScreen luminescence, 90 h | inhibition, % at 8.34 µM | 77,000 tested, 5.9% active | AID 624255;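 active = mean inhibition above about 93%, with at least 55% of replicates each passing it, limit read from the data, passing the limit was not always enough; inconclusive = only one of those two conditions holds; inactive = neither condition holds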
# T cruzi growth-2 – Trypanosoma cruzi proliferation inhibition; shares compounds with T cruzi growth-1; T. cruzi beta-gal in NIH3T3, GalScreen luminescence, 90 h; inhibition, % at 8.35 µM; 5,600 tested, 72% active;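 active = mean replicate inhibition above about 95% and at least 55% of replicates individually reaching it, limit read from the data; inconclusive = only one of the two criteria is met; inactive = neither criterion is met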
# T cruzi growth-3 – blocks T. cruzi growth in NIH3T3 host cells | AID 651740 | shares compounds with T cruzi growth-1 | T. cruzi beta-gal in NIH3T3, GalScreen luminescence, 90 h | inhibition, % at 2.09 µM | 5,600 tested, 21% active;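 active = mean inhibition above about 95%, with at least 55% of replicates also reaching it, limit read from the data; inconclusive = meets just one of the two conditions; inactive = meets neither condition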;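 also: plate controls were neutral control median for no effect and positive control median for full effect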
# NIH3T3 tox – kills mouse NIH/3T3 fibroblasts; 5,600 tested, 14% active; cytotoxicity (signal decrease), % at 8.35 µM; shares compounds with T cruzi growth-1; NIH/3T3 viability, CellTiter-Glo ATP luminescence, 90 h;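 active = mean signal decrease across replicates above about 35% based on untreated-well scatter, with enough replicates individually passing, limit read from the data; inconclusive = no rule stated though some were filed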;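 also: 0% = median of neutral control wells and 100% = median of positive control wells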
# 3T3 cytotox 2 – kills mouse NIH/3T3 fibroblasts; 5,600 tested, 56% active; NIH/3T3 viability, CellTiter-Glo ATP luminescence, 90 h; inhibition, % at 24.9 µM; shares compounds with T cruzi growth-1;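 active = mean loss of cell viability signal at or above a set limit, and enough replicates individually reaching it; inconclusive = meets only the mean limit or only the replicate share; inactive = meets neither condition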;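 also: 0% = median of neutral control wells and 100% = median of positive control wells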
# * = called active by the depositor; ? = inconclusive; / = not tested or not shown. In the library only some 6.7% were active in any assay of this set; here they are far more common.
SMILES,C diff growth,Pf Dd2 growth,T cruzi growth-1,T cruzi growth-2,T cruzi growth-3,NIH3T3 tox,3T3 cytotox 2
O=C(C[C@H]1C[C@@H]2c3cc(NC(=O)Nc4ccccc4F)ccc3O[C@@H]2[C@H](CO)O1)NCc1ccccn1,-1,5,109*,18,2,7,10
N#C[C@@H]1[C@@H](c2ccc(C#Cc3ccccc3F)cc2)[C@H](CO)N1C(=O)C1CC1,-8,-26,104*,103*,93,10,19
CCC(=O)N1[C@H](C(=O)Nc2ccccc2)[C@@H](CO)[C@@H]2Cn3c(ccc(C4=CCCC4)c3=O)[C@@H]21,-4,7,5,/,/,/,/
CN(C)CCCNC(=O)C[C@@H]1CC[C@H](NS(=O)(=O)c2ccccc2)[C@H](CO)O1,0,8,18,/,/,/,/
N#Cc1ccc(-c2ccc3c(c2)[C@H]2[C@H](CCN2C(=O)C2CC2)[C@H](CO)N3)cc1,-9,12,93,/,/,/,/
CCN(C[C@H]1[C@H](c2ccccc2)[C@@H](CO)N1S(C)(=O)=O)C(=O)C1CCC1,4,10,8,/,/,/,/
C[C@@H]1CN([C@H](C)CO)C(=O)c2cc(C#Cc3cccnc3)cnc2O[C@H]1CN(C)C(=O)CC1CC1,1,-3,35,/,/,/,/
CC(C)NC(=O)Nc1ccc2c(c1)C(=O)N([C@@H](C)CO)C[C@H](C)[C@@H](CN(C)Cc1ccc3c(c1)OCO3)OCCCC[C@@H](C)O2,2,-41,59,/,/,/,/
C[C@@H]1CN([C@H](C)CO)C(=O)c2cc(NS(=O)(=O)c3cccs3)ccc2O[C@@H](C)CCCCO[C@H]1CN(C)Cc1ccc(C(=O)O)cc1,-4,29,/,/,/,/,/
CCC(=O)N1CC2(C1)CN(Cc1ccc(OC)cc1)[C@@H](CO)c1[nH]c3cc(OC)ccc3c12,/,30,/,/,/,/,/
C[C@@H]1CCCCO[C@H](CN(C)Cc2ccc3c(c2)OCO3)[C@H](C)CN([C@H](C)CO)C(=O)c2cc(NC(=O)Nc3ccc(C(F)(F)F)cc3)ccc2O1,-10,?,?,96*,116*,?,95*
C[C@@H]1CN([C@H](C)CO)C(=O)c2cccc(NC(=O)CCCCCC(=O)Nc3ccccc3N)c2O[C@@H]1CN(C)S(=O)(=O)c1ccc(F)cc1,-1,-80,/,/,/,/,/
C[C@@H]1CCCCO[C@@H](CN(C)C(=O)Nc2ccccc2)[C@H](C)CN([C@@H](C)CO)C(=O)c2cc(NS(=O)(=O)c3ccc(Cl)cc3)ccc2O1,1,-17,?,108*,67,3,4
O=C(C[C@@H]1CC[C@@H]2[C@H](COC[C@H](O)CN2Cc2ccccc2F)O1)N[C@@H]1CCN(Cc2ccccc2)C1,/,-57,93,/,/,/,/
CCS(=O)(=O)N1CCCCN2[C@H](CO)[C@H](c3ccc(-c4cccc(C#N)c4)cc3)[C@@H]2C1,-4,-77,91,/,/,/,/
C[C@@H](NC(=O)[C@H]1[C@H](CO)[C@H]2Cn3c(ccc(C4=CCCCC4)c3=O)[C@@H]1N2)c1ccccc1,-5,9,-6,/,/,/,/
C[C@H](CO)N1C[C@H](C)[C@H](CN(C)S(=O)(=O)c2ccc(F)cc2)Oc2ccc(NC(=O)Cn3cnnn3)cc2CC1=O,-8,3,-13,/,/,/,/
C[C@H](CO)N1C[C@H](C)[C@H](CN(C)Cc2ccc3c(c2)OCO3)OCCCC[C@H](C)Oc2ccc(NS(C)(=O)=O)cc2C1=O,2,/,22,/,/,/,/
COc1ccccc1NC(=O)N[C@@H]1CC[C@@H](CCn2cc(-c3ccccc3OC)nn2)O[C@H]1CO,-13,-9,0,/,/,/,/
C[C@H]1CN([C@@H](C)CO)C(=O)c2cc(NS(=O)(=O)c3cn(C)cn3)ccc2O[C@@H]1CN(C)Cc1ccc(C(=O)O)cc1,-3,9,24,/,/,/,/
COc1ccccc1NC(=O)N[C@H]1CC[C@H](CCn2cc(-c3ccccc3OC)nn2)O[C@@H]1CO,7,27,149*,20,22,1,?
C[C@@H]1CN([C@@H](C)CO)C(=O)c2ccccc2-c2ccccc2CO[C@H]1CN(C)S(=O)(=O)c1ccc(C(F)(F)F)cc1,9,-72,114*,103*,59,5,30*
